Screening data: PubChem BioAssay, National Center for Advancing Translational Sciences (NCATS)
HT1080NT lethal – kills 2HG-producing HT-1080-NT fibrosarcoma cells; HT-1080-NT fibrosarcoma viability, CellTiter-Glo ATP luminescence, 48 h; Potency, µM (series often up to 46.1 µM), most hits filed as cytotoxic; actives 1.6% (n = 360,000); AID 686970;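 note: NT is the 2HG producing partner of a matched IDH1 knockdown line; nearly all actives have a fitted effect of over 55% in size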
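Read-out is CellTiter-Glo luminescence after 10 minutes at room temperature, following 48 hours' compound treatment of HT-1080-NT cells (750 cells/well, RPMI, 5% FBS, 37 degrees C).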
DT40 TDP1 no CPT – qHTS for Inhibitors of human tyrosyl-DNA phosphodiesterase 1 (TDP1): qHTS in cells in absence of CPT; AID 686978, 2013; DT40 Tdp1-/- hTDP1 cells, no CPT, ATP luminescence, 48 h; actives 15% (n = 420,000); Potency, µM (doses to about 46.2 µM), hits mostly inhibitors; note: nearly all actives have a fitted effect of over 55% in size
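Growth of hTDP1-complemented DT40 Tdp1-knockout cells is measured by ATP luminescence after at least 48 hr compound exposure at 37 °C, with DMSO substituting for the 20 nM CPT used in the parallel screen.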
HT1080 IDH1KD tx – HT-1080 IDH1 knockdown cell toxicity (counter line) | Potency, µM (titrated, usually from 46.1 µM), hits mostly cytotoxic | HT-1080 IDH1 knockdown viability, ATP luminescence, 48 h | actives 2% (n = 360,000)
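Assay cells: HT-1080 with IDH1 knockdown, 750 per well, RPMI/5% FBS. Exposure: 48 h at 37 °C following 2 h pre-incubation. Read: CellTiter-Glo luminescence; fitted concentration-response, curve class assigned.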
KB-3-1 cytotox – KB-3-1 parental cell cytotoxicity; actives 1.4% (n = 400,000); KB-3-1 viability, CellTiter-Glo ATP luminescence, 72 h; Potency, µM (titrated, usually from 46.1 µM), usual class: cytotoxic; note: nearly all actives have a fitted effect of over 60% in size
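KB-3-1 parental drug-naive adenocarcinoma cells in DMEM/10% FBS, incubated 72 h at 37 C with pin-transferred compounds across a concentration series. Viability by CellTiter-Glo luminescence; concentration-response curves fitted after normalization.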
KB-V1 MDR tox – kills drug-selected multidrug resistant KB-V1 cells. KB-V1 MDR cells viability, CellTiter-Glo, 72 h. Potency, µM (series often up to 46.1 µM), hits mostly cytotoxic. AID 1347076. actives 3.4% (n = 400,000); note: nearly all actives have a fitted effect of over 60% in size
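Drug-selected KB-V1 cells, grown in DMEM lacking phenol red with 10% FBS, receive compound titrations; after three days at 37 degrees C, surviving cell ATP is quantified by CellTiter-Glo luminescence and responses normalized and curve-fitted.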
TDP1 cell CPT – growth inhibition of DT40 Tdp1-/-;hTDP1 cells with camptothecin (screen for TDP1 inhibitors); AID 686979; actives 12% (n = 420,000); Potency, µM (doses to about 46.2 µM), usual class: inhibitors; chicken DT40 Tdp1-/-;hTDP1 cells + 20 nM CPT, ATP luminescence, 48 h; note: nearly all actives have a fitted effect of over 55% in size
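Cell growth measured by CellTiter-Glo luminescence after a minimum 48 h, 37 C compound exposure with 20 nM CPT in Tdp1-knockout DT40 cells stably expressing hTDP1, seeded 400/well; qHTS titration format.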
Each line names hits and unclear results; the compound was inactive in the other large screens. In the library only some 19% were active in any assay of this set; here they are far more common. Calls come from the whole dose curve; as a rule, active = well fitted curve in the direction sought with a large enough effect; inconclusive = small, poorly fitted or top-dose-only effect, or another doubt; inactive = no such curve, though single readings can be large; an effect the other way counts as inactive or inconclusive.

CCc1ccc(C(O)(CC(C)C)C(CN2CCOCC2)c2ccccc2)cc1 (configuration not stated)	DT40 TDP1 no CPT inconclusive, KB-3-1 cytotox inconclusive, KB-V1 MDR tox inconclusive, TDP1 cell CPT inconclusive
N#Cc1ccc(OS(=O)(=O)c2ccc(-c3ccon3)s2)cc1	DT40 TDP1 no CPT inconclusive, TDP1 cell CPT 11.6µM
Cc1cc(SCc2ccc(Cl)cc2Cl)nc(=O)[nH]1	DT40 TDP1 no CPT 10µM, HT1080 IDH1KD tx inconclusive, KB-3-1 cytotox inconclusive, TDP1 cell CPT inconclusive
Cc1oc(-c2ccccc2F)nc1Cn1c(SCc2ccccc2F)nc2ccncc21	DT40 TDP1 no CPT 15µM, TDP1 cell CPT inconclusive (no result: HT1080NT lethal, HT1080 IDH1KD tx)
CCOC(=O)Cn1nnnc1CN(CCc1ccccc1)Cc1cc2cc(CC)ccc2[nH]c1=O	DT40 TDP1 no CPT inconclusive, HT1080 IDH1KD tx inconclusive, KB-V1 MDR tox inconclusive, TDP1 cell CPT 18µM
O=C(NCc1ccccc1F)C1CCN(c2nn3cc(-c4ccc(F)cc4)nc3s2)CC1	none (no result: HT1080NT lethal, HT1080 IDH1KD tx)
Cc1ccc(NC(=O)C(OC(=O)c2cc(C)oc2C)c2ccccc2)cc1 (configuration not stated)	DT40 TDP1 no CPT inconclusive, KB-V1 MDR tox inconclusive
CCN1C(C(=O)c2ccccc2)=C(OC(=O)c2ccc(OC)cc2)c2ccccc2S1(=O)=O	DT40 TDP1 no CPT 6.5µM, TDP1 cell CPT 4.6µM (no result: HT1080NT lethal, HT1080 IDH1KD tx, KB-3-1 cytotox, KB-V1 MDR tox)
CCc1nn(CC(=O)NCCc2ccc(S(N)(=O)=O)cc2)c(=O)c2cc3sccc3n12	none
CCCCc1ccc(NC(=S)N2CCN(c3ccccn3)CC2)cc1	DT40 TDP1 no CPT inconclusive, KB-V1 MDR tox inconclusive
CCC(=O)N1CCC1(C)C(=O)NCc1ccccc1SC (configuration not stated)	none
CCOc1ccc(/C(C)=N\NC(=O)Cc2ccccc2)cc1	none
C/C(Cl)=C\Cn1c(O)c(N=NC(N)=S)c2ccccc21	DT40 TDP1 no CPT 3.66µM, KB-3-1 cytotox inconclusive, KB-V1 MDR tox 9.2µM, TDP1 cell CPT 4.11µM
O=C(Nc1ccc(SC(F)F)cc1)c1cc(-c2ccc3c(c2)OCCO3)on1	none (no result: HT1080NT lethal, HT1080 IDH1KD tx)
COc1cc(Nc2nc3c(N)cc(C(F)(F)F)cc3nc2-c2ccccc2)cc(OC)c1OC	DT40 TDP1 no CPT 13µM, TDP1 cell CPT inconclusive
COc1ccccc1CN(C)CC(=O)c1c(C)[nH]c2ccccc12	DT40 TDP1 no CPT 17.8µM, TDP1 cell CPT 17.8µM (no result: HT1080NT lethal, HT1080 IDH1KD tx)
CN(C)S(=O)(=O)N(CC(=O)Nc1ccc(Br)cc1F)c1ccccc1	none (no result: HT1080NT lethal, DT40 TDP1 no CPT, HT1080 IDH1KD tx, TDP1 cell CPT)
Cc1ccc(-c2nnn(CC(=O)N(c3ccccc3F)C(C(=O)NC3CCCC3)c3ccco3)n2)o1 (configuration not stated)	DT40 TDP1 no CPT 16.4µM, TDP1 cell CPT 29.1µM
COc1ccc(C(O)(CC(C)C)C(CN2CCOCC2)c2ccccc2)cc1 (configuration not stated)	DT40 TDP1 no CPT 20.6µM, TDP1 cell CPT inconclusive
O=C(Cc1ccccc1)N[C@@H]1c2ccccc2CC[C@@H]1OCc1ccccc1	none
O=C1C(Cc2ccccc2)C(c2ccccc2)N1c1ccccc1 (configuration not stated)	DT40 TDP1 no CPT inconclusive, KB-3-1 cytotox 21µM, KB-V1 MDR tox 18µM, TDP1 cell CPT inconclusive
NC(=S)NN=C1Cc2cccc3cccc1c23	KB-3-1 cytotox 1.3µM, KB-V1 MDR tox 1.3µM
CC(=O)Nc1cc(-c2ccc(N3CCN(C)CC3)cc2)cn2c(-c3ccccc3)cnc12	HT1080NT lethal inconclusive, DT40 TDP1 no CPT 16µM, HT1080 IDH1KD tx 21µM, TDP1 cell CPT 21µM
N#Cc1ccc(CN2CCCC3(CCN(C(=O)c4csnn4)CC3)C2)cc1	DT40 TDP1 no CPT inconclusive (no result: HT1080NT lethal, HT1080 IDH1KD tx, KB-3-1 cytotox, KB-V1 MDR tox)
CC(=O)N1CCC2(CCCN(c3ccccc3)C2)CC1	none (no result: HT1080NT lethal, HT1080 IDH1KD tx, KB-3-1 cytotox, KB-V1 MDR tox)
CN(C)N1C(N)=C(C#N)C(c2ccccc2F)C2=C1CC(C)(C)CC2=O (configuration not stated)	none
